Assay results reported in PubChem BioAssay.
Active and inactive are the calls of the source.

What was measured:
[1] = test system: XIP peptide (Xip251-270) binding; experiment: small-molecule binders of XIP peptide, primary screen, biochemical, small-molecule microarray, fluorescence 635/667 nm, 0.1 µg/mL protein (AID 1182); conditions: fluorescent protein binding, 635 nm, higher = more signal, called active from +8 up or from −8 down
XIP peptide (Xip251-270) = experiment: small-molecule binders of XIP peptide, primary screen, biochemical, small-molecule microarray, fluorescence 635/667 nm, 0.5 µg/mL protein (AID 1183); conditions: small-molecule microarray binding, fluorescence 635 nm; higher = more signal
[2] = Plasmodium falciparum growth inhibition, primary screen, strain 3D7, DAPI fluorescence, 100 nL (AID 1184);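 note: parasites grown inside human red blood cells in medium with human serum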; conditions: P. falciparum 3D7 growth, 3 d, higher = more signal
[3] = biological target: Homeobox protein Hox-A13 (Mus musculus) (UniProt Q62424); experiment: inhibitors of HoxA13-DNA binding, primary screen, biochemical, fluorescence polarization, labeled oligonucleotide (AID 1185); conditions: 15 min, higher = more signal, called active from +8 up or from −8 down
Homeobox protein Hox-A13 (Mus musculus), sequence (Q62424 whole entry, looked up): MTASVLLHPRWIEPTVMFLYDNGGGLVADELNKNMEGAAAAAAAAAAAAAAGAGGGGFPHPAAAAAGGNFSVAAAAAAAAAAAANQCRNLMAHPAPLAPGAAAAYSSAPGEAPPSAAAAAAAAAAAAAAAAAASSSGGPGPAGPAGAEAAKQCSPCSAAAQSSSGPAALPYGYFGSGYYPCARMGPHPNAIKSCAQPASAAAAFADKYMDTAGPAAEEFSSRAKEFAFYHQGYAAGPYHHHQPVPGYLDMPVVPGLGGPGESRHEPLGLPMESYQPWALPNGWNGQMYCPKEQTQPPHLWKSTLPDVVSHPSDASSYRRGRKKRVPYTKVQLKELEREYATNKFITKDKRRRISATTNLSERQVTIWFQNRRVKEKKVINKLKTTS

Row | SMILES | composite z-score [1] | composite z-score (XIP peptide (Xip251-270)) | z-score [2] | z-score [3]
1 | CO[C@@H]1COC(=O)[C@@H]2CCCN2C(=O)[C@@H](C)COC(=O)CC=C[C@H]1C | 0.523 (inactive) | 0.569 | 0.442 | -0.236 (inactive)
2 | CCOC(=O)CCN1C(=O)[C@H]2[C@H]3[C@H](O)[C@H](O)CC(=NOCC(C)C)[C@H]3CC[C@H]2C1=O | 0.289 (inactive) | 0.158 | 1.2 | 0.737 (inactive)
3 | O=C(NN=C1C[C@@H](O)[C@@H](O)[C@@H]2[C@@H]3C(=O)N(C[C@@H]4CCCO4)C(=O)[C@@H]3CC[C@@H]12)OCc1ccccc1 | 1.77 (inactive) | 0.126 | 0.263 | 0.756 (inactive)
4 | CC(C)(C)N1C(=O)[C@H]2[C@H]3[C@H](O)[C@H](O)CC(=O)[C@@H]3CC[C@H]2C1=O | -0.138 (inactive) | 0.419 | -0.507 | -0.472 (inactive)
5 | COC(=O)CC=C[C@@H](C)[C@@H](C=NO[C@@H](C)c1cn([C@H](CO)Cc2ccccc2)nn1)NS(=O)(=O)c1ccc(C)cc1 | -0.294 (inactive) | 0.464 | 0.281 | -4.93 (inactive)
6 | COc1ccc(O[C@H]2C=C[C@@H](c3ccccc3)O[C@@H]2COC(=O)CCC(C)=NOC(C)CN2CCCc3nc(C)c(C)cc32)cc1 (stereo partly specified) | 0.53 (inactive) | 0.552 | -1.95 | -5.13 (inactive)
7 | CO[C@H]1COC(=O)[C@@H]2CCCN2C(=O)CC=C[C@@H](C)[C@H](OC)COC(=O)[C@@H](OCc2ccccc2)C=C[C@@H]1C | 0.0932 (inactive) | 0.789 | -1.42 | -1.53 (inactive)
8 | CCc1cc2c(nc1CC)CCN(CCC(C)=NOC[C@H]1O[C@H](c3ccccc3)C=C[C@@H]1Oc1ccc(OC)cc1)C2 | 0.248 (inactive) | 0.431 | -1.63 | -3.13 (inactive)
9 | C[C@@H](c1ccccc1)N1C(=O)[C@H]2[C@H]3[C@H](O)[C@H](O)CC(=NO[C@@H]4O[C@H](CO)[C@@H](O)[C@H](O)[C@H]4O)[C@H]3CC[C@H]2C1=O | -0.0033 (inactive) | 0.216 | -0.648 | -0.285 (inactive)
10 | COc1ccc(O[C@@H]2[C@H](O)CO[C@H]2C=Cc2ccccc2)cc1 | 0.266 (inactive) | -0.0143 | 0.465 | -1.16 (inactive)
11 | O=C1[C@H]2[C@H]3[C@H](O)[C@H](O)CC(=NOC[C@@H](O)COCc4ccco4)[C@H]3CC[C@H]2C(=O)N1C[C@@H]1CCCO1 | -0.149 (inactive) | 0.605 | 0.523 | -0.514 (inactive)
12 | C[C@H]1CC[C@H]2C(=O)OC(CO)CN2[C@@H]1c1ccc(Br)cc1 (stereo partly specified) | 0.201 (inactive) | 0.115 | -0.296 | -0.52 (inactive)
13 | COc1ccc(O[C@H]2C=C[C@@H](c3ccccc3)O[C@@H]2CON=CC[C@@H]2C=C[C@H](OC(C)=O)[C@@H](COC(C)=O)O2)cc1 | 0.21 (inactive) | -0.104 | -0.483 | -4.06 (inactive)
14 | CCC(=O)[C@@]1(O)C(=O)N2C(=C3C(=O)OCC[C@@H]31)N(Cc1ccccc1)C(C)=C(C(=O)OC)[C@H]2c1ccccc1 | -0.0955 (inactive) | 0.177 | 0.663 | -0.219 (inactive)
15 | CCc1cc2c(nc1CC)CCN(CCC(C)=NO[C@H](C)c1cn([C@@H]3COC[C@H]3O)nn1)C2 | -0.171 (inactive) | -0.0063 | 0.653 | -1.7 (inactive)
16 | CC(=O)Nc1ccc([C@@H]2N[C@H](C(=O)O)CC[C@H]2C)cc1 | -0.0813 (inactive) | 0.119 | 0.962 | -0.107 (inactive)
17 | CCOC(=O)[C@H](CC(C)C)NC(=O)CCC1CC(OC(=O)NCc2ccc3c(c2)OCO3)CC2(CCCC(COC(=O)NCC3CCCCC3)O2)O1 (stereo partly specified) | 0.269 (inactive) | 0.0826 | -1.77 | -6.18 (inactive)
18 | CO[C@H]1COC(=O)[C@@H](C)COC(=O)[C@H](C)NC(=O)CC=C[C@H]1C | -0.166 (inactive) | 0.564 | -0.455 | -0.236 (inactive)
19 | C[C@@H](c1ccccc1)N1C(=O)[C@H]2[C@H]3[C@H](O)[C@H](O)CC(=NOCc4ccccc4)[C@H]3CC[C@H]2C1=O | -0.0218 (inactive) | 0.548 | 0.754 | 0.0197 (inactive)
20 | COc1ccc(O[C@H]2C=C[C@@H](c3ccccc3)O[C@@H]2CON=C(C)C)cc1 | 0.862 (inactive) | 0.267 | 0.894 | 2.39 (inactive)
21 | CC(C)=CCCC(C)=CCON=C1C[C@@H](O)[C@@H](O)[C@@H]2[C@@H]3C(=O)N(c4ccc(F)cc4F)C(=O)[C@@H]3CC[C@H]12 | -0.163 (inactive) | 0.37 | 0.0436 | -2.5 (inactive)
22 | CCOC(=O)[C@H](Cc1ccccc1)NC(=O)CCC1CC(OC(=O)NCCc2ccc(F)cc2)CC2(CCCC(COC(=O)NCc3ccccc3)O2)O1 (stereo partly specified) | 0.501 (inactive) | 0.283 | -1.64 | -2.25 (inactive)

Row | SMILES | composite z-score [1] | composite z-score (XIP peptide (Xip251-270)) | z-score [2] | z-score [3]
23 | CC(C)CON=C1[C@H]2CCn3c(=O)n(Cc4cc5c(cc4Cl)OCO5)c(=O)n3[C@H]2[C@H](O)[C@@H]2O[C@H]12 | 0.26 (inactive) | 0.368 | -1.17 | 1.8 (inactive)
24 | COc1cccc([C@H]2Oc3ccc(OC)cc3C(=NOC[C@@H](O)[C@H]3O[C@@H]4OC(C)(C)O[C@@H]4[C@H]3O)[C@@H]2O)c1 | -0.815 (inactive) | 0.697 | 0.187 | -3.04 (inactive)
25 | C=CC[C@@H]1C=C[C@H](ON=C(C)CCN2CCc3nc(-c4ccccc4)c(-c4ccccc4)cc3C2)[C@@H](CO)O1 | 0.957 (inactive) | 0.58 | -0.0674 | -5.72 (inactive)
26 | CCN1C(=O)[C@H]2[C@H]3[C@H](O)[C@H](O)CC(=O)[C@@H]3CC[C@H]2C1=O | 0.221 (inactive) | 0.488 | 1.51 | 0.202 (inactive)
27 | O=C1CCCC(C2=CCCCC2=O)C1 (stereo unspecified) | -0.273 (inactive) | 0.0997 | 0.488 | -1.63 (inactive)
28 | CCCCC#C[C@@H]1C=C[C@H](Oc2cc(OC)c(OC)c(OC)c2)[C@@H](COC(=O)OCC)O1 | 0.392 (inactive) | 0.355 | 0.421 | -5.07 (inactive)
29 | CCOC(=O)[C@H](CC(C)C)NC(=O)CCC1CC(OC(=O)NCc2cccc3ccccc23)CC2(CCCC(COC(=O)NCCOc3ccccc3)O2)O1 (stereo partly specified) | 0.761 (inactive) | 0.471 | -1.81 | -3.36 (inactive)
30 | CCOC(=O)[C@H](CC(C)C)NC(=O)CCC1CC(OC(=O)NCc2cccc3ccccc23)CC2(CCCC(COC(=O)NCCOC)O2)O1 (stereo partly specified) | -0.182 (inactive) | 0.446 | -1.88 | -3.68 (inactive)
31 | CC(C)=NO[C@H](C)c1cn([C@H](CO)Cc2ccccc2)nn1 | -0.662 (inactive) | 0.0455 | 0.28 | 0.584 (inactive)
32 | COC(=O)CC=C[C@H](C)[C@@H](OCc1cccc(Br)c1)[C@@H](C)[C@H](OC)C1CCCCC1 | 0.685 (inactive) | 0.768 | 0.536 | 0.0373 (inactive)
33 | COc1ccc(COC(=O)NN=C2C[C@@H](O)[C@@H](O)[C@@H]3[C@@H]4C(=O)N(c5ccc(F)cc5F)C(=O)[C@@H]4CC[C@H]23)cc1 | 0.051 (inactive) | 0.393 | -1.93 | -6.79 (inactive)
34 | C=CC[C@@H]1C=C[C@H](ON=C(C)CCC(=O)OC[C@H]2O[C@H](C#Cc3ccccc3)C=C[C@@H]2Oc2ccc(C)cc2)[C@@H](CO)O1 | 1.18 (inactive) | 0.437 | 0.37 | -4.14 (inactive)
35 | CO[C@H]1COC(=O)CCC[C@@H](C)[C@H](OC)COC(=O)[C@@H]2CCCN2C(=O)CC=C[C@@H]1C | 0.0072 (inactive) | 0.497 | -0.74 | -0.0208 (inactive)
36 | COc1ccc(COC(=O)NN=C2C[C@@H](O)[C@@H](O)[C@@H]3[C@@H]4C(=O)N(c5cccc(Oc6ccccc6)c5)C(=O)[C@@H]4CC[C@@H]23)cc1 | -0.378 (inactive) | -0.206 | -0.374 | -4.69 (inactive)
37 | CCOC(=O)[C@H](CC(C)C)NC(=O)CCC1CC(OC(=O)NCc2cccc3ccccc23)CC2(CCCC(COC(=O)NCCC(C)C)O2)O1 (stereo partly specified) | -0.299 (inactive) | 0.434 | -0.267 | -6.1 (inactive)
38 | O=C1[C@H]2[C@H]3[C@H](O)[C@H](O)CC(=NOCc4ccccc4)[C@@H]3CC[C@H]2C(=O)N1c1ccc(F)cc1F | -0.228 (inactive) | 0.0159 | -0.545 | 0.941 (inactive)
39 | CC(CCN1CCc2nc(-c3ccccc3)c(-c3ccccc3)cc2C1)=NOC[C@@H](O)[C@H]1O[C@@H]2OC(C)(C)O[C@@H]2[C@H]1O | 0.176 (inactive) | 0.528 | 0.688 | -5.63 (inactive)
40 | CCOC(=O)[C@H](Cc1ccccc1)NC(=O)CCC1CC(OC(=O)NCCc2ccc(F)cc2)CC2(CCCC(COC(=O)NCCCN3CCCC3=O)O2)O1 (stereo partly specified) | 0.414 (inactive) | 0.701 | -1.6 | -2.25 (inactive)
41 | O=C1C[C@@H](O)[C@@H](O)[C@@H]2[C@@H]3C(=O)N(C[C@@H]4CCCO4)C(=O)[C@@H]3CC[C@@H]12 | 0.74 (inactive) | 0.592 | -0.223 | 0.368 (inactive)
42 | CC(=O)OC[C@H]1O[C@@H](ON=C(C)CCN2CCCc3nc(C)c(C)cc32)[C@H](OC(C)=O)[C@@H](OC(C)=O)[C@@H]1OC(C)=O | -0.444 (inactive) | 0.667 | -1.3 | -5.84 (inactive)
43 | CC(C)=CCCC(C)=CCON=C1C[C@@H](O)[C@@H](O)[C@@H]2[C@@H]3C(=O)N(c4ccc(F)cc4F)C(=O)[C@@H]3CC[C@@H]12 | -0.0619 (inactive) | 0.542 | -1.59 | -4.62 (inactive)
44 | O=C(C=Cc1ccc2c(c1)OCO2)c1ccc(F)cc1 | -0.158 (inactive) | 0.629 | -0.533 | 0.526 (inactive)
